In PubChem BioAssay (NCATS):
Inconclusive results are not listed. A call without a number means that no potency is given here. The source made the active and inactive calls. Calls follow the shape of the dose curve; as a rule, active = well fitted cell-killing curve with a large enough effect; inconclusive = small, poorly fitted or top-dose-only effect, or effect the other way; inactive = no such curve, though single readings can be large or run the other way.

test: Quantitative High-Throughput drug screen in 47 multiple myeloma cell lines against the NCATS MIPE library collection: L363_DSMZ cell viability assay (AID 1918984); conditions: L363 myeloma viability, CellTiter-Glo ATP luminescence, 48 h; series mostly up to 45.8 µM
How it was run: (§1)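 MIPE 4.0 approved/investigational drugs; 500 cells/well; 48 h 37 °C humidified 5% CO2; CTG luminescence readout; DMSO = 100%, media = 0% viability.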
Also: nearly all actives have a fitted effect of over 40% in size.
Potency is read from the fitted curve at half-maximal effect.

| Compound | Potency |
| --- | --- |
| NC1=NC(=O)N2CC12 (configuration not stated) | 9350 nM (active) |
| CC(C)N(CCNC(=O)CN1CCCC1=O)C(C)C | inactive |
| CC(=CCCC1=CCC(C2=CC(=O)OC2O)OC1O)CCC1=C(C)CCCC1(C)C (configuration not stated) | 2350 nM (active) |
| COc1ccc2c(c1)[C@]13CCCCC1C(C2)N(C)CC3 (some centres not stated) | inactive |

test: Quantitative High-Throughput drug screen in 47 multiple myeloma cell lines against the NCATS MIPE library collection: KMS34_JCRB cell viability assay (AID 1918985); conditions: KMS34 myeloma viability, CellTiter-Glo ATP luminescence, 48 h; series mostly up to 45.8 µM
How it was run: as §1

| Compound | Potency |
| --- | --- |
| CC(=Cc1csc(C)n1)[C@@H]1C[C@H]2O[C@]2(C)CCC[C@H](C)[C@@H](O)[C@@H](C)C(=O)C(C)(C)[C@@H](O)CC(=O)O1 | inactive |
| O=c1cccc2n1CC1CNC[C@H]2C1 | inactive |
| Cc1c(N)nc([C@H](CC(N)=O)NC[C@@H](N)C(N)=O)nc1C(=O)N[C@H](C(=O)N[C@@H](C)[C@H](O)[C@@H](C)C(=O)N[C@@H](C(=O)NCCc1nc(-c2nc(C(=O)NCCC[S+](C)C)cs2)cs1)[C@@H](C)O)C(O[C@H]1O[C@H](CO)[C@H](O)[C@@H](O)[C@@H]1O[C@H]1O[C@H](CO)[C@@H](O)[C@H](OC(N)=O)[C@H]1O)c1cnc[nH]1 (some centres not stated) | 264 nM (active) |
| CC(C)(O)C(=O)Nc1ccc([N+](=O)[O-])c(C(F)(F)F)c1 | inactive |
| C[C@](O)(COc1ccc(C#N)cc1)C(=O)Nc1ccc(C#N)c(C(F)(F)F)c1 | inactive |
| C#CC1(O)CCC2C3CCC4=CC(=O)CCC4(C)C3CCC21C (configuration not stated) | inactive |
| CCC(=O)OC1CCC2C3CCC4=CC(=O)CC[C@@]4(C)C3CC[C@]12C (some centres not stated) | inactive |
| c1ccc(CCCN2CCN(CCOC(c3ccccc3)c3ccccc3)CC2)cc1 | 26400 nM (active) |
| O=C(O)CNC(=O)c1c(O)c2ccccc2n(Cc2ccccc2)c1=O | inactive |
| CN(C)NC(=O)CCC(=O)O | inactive |
| O=C(Oc1ccc([N+](=O)[O-])cc1)N1CCC(C(O)(c2ccc3c(c2)OCO3)c2ccc3c(c2)OCO3)CC1 | inactive |
| CN(C)[C@@H]1C(=O)C(C(N)=O)=C(O)[C@@]2(O)C(=O)C3=C(O)c4c(O)cccc4[C@@](C)(O)[C@H]3[C@H](O)[C@@H]12 | 3720 nM (active) |
| NC1=NC(=O)N2CC12 (configuration not stated) | inactive |
| CC(C)N(CCNC(=O)CN1CCCC1=O)C(C)C | inactive |
| COc1cc([C@@H]2c3cc4c(cc3[C@@H](O)C3COC(=O)C32)OCO4)cc(OC)c1O (some centres not stated) | 18.7 nM (active) |
| C#C[C@]1(O)C=C[C@@H]2[C@@H]3CCC4=CC(=O)CC[C@@H]4[C@H]3CC[C@@]21CC | inactive |
| C[C@]12CC[C@H](O)CC1=CC[C@H]1[C@H]3CCC(=O)[C@@]3(C)CC[C@@H]12 | inactive |
| O=C1C=CC[C@@H]2[C@H]3CCCN4CCC[C@@H](CN12)[C@@H]34 | inactive |
| C[C@@H]1CC[C@@]2(OC1)O[C@H]1C[C@H]3[C@@H]4CC=C5C[C@@H](O[C@@H]6O[C@H](CO)[C@@H](O[C@@H]7O[C@@H](C)[C@H](O)[C@@H](O)[C@@H]7O)[C@H](O)[C@@H]6O[C@@H]6O[C@@H](C)[C@H](O)[C@@H](O)[C@@H]6O)CC[C@]5(C)[C@@H]4CC[C@]3(C)[C@@H]1[C@H]2C | 1870 nM (active) |
| COc1ccc2c(c1)[C@]13CCCCC1C(C2)N(C)CC3 (some centres not stated) | inactive |
| C[C@]12Cc3cn[nH]c3C[C@@H]1CC[C@@H]1[C@H]2CC[C@@]2(C)[C@H]1CC[C@]2(C)O | inactive |
| C[C@]12CCC(=O)C(O)=C1CC[C@@H]1[C@H]3CCC(=O)[C@@]3(C)CC[C@@H]12 | inactive |
| CC(C)[C@H]1C(=O)N[C@H](CO)Cc2c[nH]c3cccc(c23)N1C | inactive |
